CYP2C19 activ – cytochrome P450 2C19 (human) activation; P33261; recombinant CYP2C19, luciferin-H EGE luminescence; stronger effect = higher value; 0 = fully inhibited enzyme, 1 = untreated enzyme; activation factor at 5 µM; 96,000 tested, under 10 active;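 active = activation factor of at least 2 at 5 µM in the primary screen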;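 note: 0 = wells with 2.5 mM tranylcypromine and 1 = vehicle-only wells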
Target sequence (P33261 whole entry, looked up): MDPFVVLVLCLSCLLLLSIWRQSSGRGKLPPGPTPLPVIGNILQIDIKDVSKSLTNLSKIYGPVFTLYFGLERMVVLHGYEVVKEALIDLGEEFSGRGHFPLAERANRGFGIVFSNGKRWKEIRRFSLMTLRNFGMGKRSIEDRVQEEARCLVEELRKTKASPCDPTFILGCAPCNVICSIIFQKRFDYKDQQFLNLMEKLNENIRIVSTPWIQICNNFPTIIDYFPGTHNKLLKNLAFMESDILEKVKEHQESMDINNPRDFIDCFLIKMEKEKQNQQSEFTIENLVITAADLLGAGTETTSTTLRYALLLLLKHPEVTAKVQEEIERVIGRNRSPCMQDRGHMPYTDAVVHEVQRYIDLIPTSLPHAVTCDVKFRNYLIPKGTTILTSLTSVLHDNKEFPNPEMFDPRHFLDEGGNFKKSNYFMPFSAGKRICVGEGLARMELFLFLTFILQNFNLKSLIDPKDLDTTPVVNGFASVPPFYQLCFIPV
CYP2C9 activ – CYP2C9 (human) activation. P11712. recombinant CYP2C9, luciferin-H conversion, luminescence; stronger effect = higher value; factor 1 = untreated enzyme, 0 = blocked. activation factor at 5 µM. 1.4% of 96,000 active;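 active = activation factor of 2 or more for CYP2C9 at a 5 µM dose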;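 note: 0 = sulfaphenazole-blocked wells and 1 = vehicle-only wells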
PostGolgi ctrl – yeast control strain growth, post-Golgi counter-screen | AID 738 | inhibition, % at 10 µM | efflux-deficient yeast background strain, growth absorbance A615, 16 h | 5% of 98,000 active
CYP2C19 inh – blocks human cytochrome P450 2C19; P33261; CYP2C19 Supersomes, luciferin-H EGE luminescence, 30 min; inhibition, % at 5 µM; 21% of 96,000 active; AID 778;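 active = CYP2C19 inhibition above a set limit at 5 µM in the primary screen, cut at about 50% in these data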;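 note: plate controls were negative control wells for no effect and 2.5 mM tranylcypromine positive control for full effect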
PostGolgi yeast – growth inhibition of a yeast mutant, post-Golgi transport screen; post-Golgi transport phenotypic cell assay; inhibition, % at 10 µM; 0.9% of 98,000 active; AID 739;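 note: yeast cells grown in 1536-well plates; yeast grown about 18 h at 30C before absorbance read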
CYP2C9 inhib – blocks human cytochrome P450 2C9; P11712; CYP2C9 Supersomes, luciferin-H conversion, luminescence; inhibition, % at 5 µM; 20% of 96,000 active;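 active = blocking of liver enzyme CYP2C9 beyond about 50% at 5 µM, limit read from the data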
Numbers without * were called inactive. Sampled rows, rich in hits. Any-hit rate of the full collection: about 32%. Cut-off read from the data, not from the text of the source, unless noted: active = inhibition above about 30%; inactive = the rest.

`COc1cc(NC(=O)CN(C)S(=O)(=O)c2ccc(C)cc2)cc(OC)c1` gave CYP2C19 activ 0.2, CYP2C9 activ 1.8, PostGolgi ctrl -9.7, CYP2C19 inh 82.3*, PostGolgi yeast 8.6 and CYP2C9 inhib -77.3.
For N#CC1=C2SCN(Cc3ccco3)CN2C(=O)CC1c1ccc(Cl)cc1 (centres undefined) the results were CYP2C19 activ 0.4, CYP2C9 activ 0.3, PostGolgi ctrl -11.1, CYP2C19 inh 61.3*, PostGolgi yeast 2.7 and CYP2C9 inhib 70.2*.
`Cc1sc2nc(SCC(=O)c3cccs3)n(Cc3ccco3)c(=O)c2c1C` gave CYP2C19 activ 1, CYP2C9 activ 0.7, PostGolgi ctrl 2.5, CYP2C19 inh 2.4, PostGolgi yeast -4.5 and CYP2C9 inhib 28.1.
`Brc1ccc(-c2cn3nc4c(nc3n2)CCCC4)cc1` gave CYP2C19 activ 0.6, CYP2C9 activ 0.8, PostGolgi ctrl 19.9, CYP2C19 inh 38.2, PostGolgi yeast 15.2 and CYP2C9 inhib 18.6.
For Cc1ccc2nc(SCC(=O)Nc3cc(C)on3)[nH]c2c1 the results were CYP2C19 activ 0.2, CYP2C9 activ 0.2, PostGolgi ctrl 3.6, CYP2C19 inh 75.8*, PostGolgi yeast 6.9 and CYP2C9 inhib 78.3*.
`CC(C)C(NC(=O)C(c1ccccc1)c1ccccc1)c1nc2ccccc2[nH]1` (centres undefined) gave CYP2C19 activ 1.2, CYP2C9 activ 1, PostGolgi ctrl 3.0, CYP2C19 inh -22.6, PostGolgi yeast -1.4 and CYP2C9 inhib -1.7.
`CCOC(=O)C(CC)n1nc(C)n2c(cc3sccc32)c1=O` (centres undefined) gave CYP2C19 activ 0.7, CYP2C9 activ 0.5, CYP2C19 inh 31.0 and CYP2C9 inhib 49.8.
Screening CCCCN(C)CCCNC(=O)CC1Oc2ccccc2NC1=O (centres undefined) returned CYP2C19 activ 1.2, CYP2C9 activ 1.1, PostGolgi ctrl 15.2, CYP2C19 inh -22.2, PostGolgi yeast 3.5 and CYP2C9 inhib -10.2.
`COc1ccc(N(CC(=O)N2CCc3ccccc32)S(=O)(=O)c2c(C)n[nH]c2C)cc1` gave CYP2C19 activ 0.6, CYP2C9 activ 0.2, PostGolgi ctrl 9.9, CYP2C19 inh 40.0, PostGolgi yeast 4.3 and CYP2C9 inhib 76.4*.
Screening Cc1ccc(C(=O)CSC2=C(C#N)C(c3ccco3)CC(=O)N2)c(C)c1 (centres undefined) returned CYP2C19 activ 0.5, CYP2C9 activ 0, PostGolgi ctrl 15.2, CYP2C19 inh 48.7, PostGolgi yeast 8.1 and CYP2C9 inhib 98.2*.
`O=S1(=O)C=C(Oc2ccc(F)cc2)c2ccccc21` gave CYP2C19 activ 0.2, CYP2C9 activ 0.7, PostGolgi ctrl -8.5, CYP2C19 inh 81.4*, PostGolgi yeast 4.5 and CYP2C9 inhib 29.3.
Screening CN(Cc1ccccc1)c1nc2c(c(=O)n(C)c(=O)n2C)n1CCCc1ccccc1 returned CYP2C19 activ 0.1, CYP2C9 activ 0, PostGolgi ctrl 43.3*, CYP2C19 inh 88.5*, PostGolgi yeast 0.3 and CYP2C9 inhib 97.0*.
`CCOC(=O)N1CCN(Cc2nc3c(c(=O)n(C)c(=O)n3C)n2Cc2cc(C)ccc2C)CC1` gave CYP2C19 activ 0.7, CYP2C9 activ 0.9, CYP2C19 inh 27.2 and CYP2C9 inhib 12.4.
Screening C/C(=N\NS(=O)(=O)c1ccc(Cl)cc1)c1ccc(O)cc1 returned CYP2C19 activ 0.2, CYP2C9 activ 0.2, PostGolgi ctrl 5.8, CYP2C19 inh 83.0*, PostGolgi yeast 3.0 and CYP2C9 inhib 77.5*.
Screening O=C(c1ccc2c(c1)OCO2)N(c1ccc(F)cc1)C1C=CS(=O)(=O)C1 (centres undefined) returned CYP2C19 activ 0.9, CYP2C9 activ 1, PostGolgi ctrl 2.1, CYP2C19 inh 12.5, PostGolgi yeast -2.3 and CYP2C9 inhib 1.2.
O=[N+]([O-])c1nn(-c2ccccc2)n(O)c1=NCc1ccc2c(c1)OCO2 was read as CYP2C19 activ 0.2, CYP2C9 activ 0.5, PostGolgi ctrl 2.4, CYP2C19 inh 77.2*, PostGolgi yeast -7.8 and CYP2C9 inhib 52.9*.
Cc1ccc2cccc(Oc3cnccn3)c2n1 was read as CYP2C19 activ 1, CYP2C9 activ 1.1, PostGolgi ctrl 14.8, CYP2C19 inh -2.3, PostGolgi yeast -21.0 and CYP2C9 inhib -5.1.

Screens as filed in PubChem.
